# Screening results from PubChem BioAssay.
# Hits are enriched below; roughly 3% of the tested compounds scored in any of these assays.
# IMPase cell inh: IMPase inhibition in cells | P97697 | CHO-M1 cells, IP1 accumulation, HTRF TR-FRET ratio | inhibition (IP1 accumulation), % at 46.1 µM | 120,000 tested, under 10 active | AID 901; active means well fitted curve in the direction sought with a large enough effect in the signal ratio, not every such curve was filed as active; inconclusive means small, poorly fitted or top-dose-only effect, or a change in a side signal; inactive means no such curve, though single readings can be large or run the other way; the % refers to the signal ratio;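 further: cells stimulated with carbachol in lithium chloride buffer; higher means more IMPase inhibition seen as more IP1 and lower FRET ratio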
#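 Measured: the HTRF emission ratio (665/620 nm) plus the 620 nm donor channel, each fitted to the Hill equation to give AC50. Cells were CHO-M1 given compounds up to 46 uM and a 30 min carbachol stimulation at 37C.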
# 12-hLO inh: 12-hLO (ALOX12) enzyme inhibition; 0.12% of 150,000 active; Potency, µM (doses to about 57.1 µM), usual class: inhibitors; purified 12-hLO, xylenol orange hydroperoxide absorbance; further: nearly all actives have a fitted effect of over 55% in size
# Target sequence (P18054 whole entry, looked up): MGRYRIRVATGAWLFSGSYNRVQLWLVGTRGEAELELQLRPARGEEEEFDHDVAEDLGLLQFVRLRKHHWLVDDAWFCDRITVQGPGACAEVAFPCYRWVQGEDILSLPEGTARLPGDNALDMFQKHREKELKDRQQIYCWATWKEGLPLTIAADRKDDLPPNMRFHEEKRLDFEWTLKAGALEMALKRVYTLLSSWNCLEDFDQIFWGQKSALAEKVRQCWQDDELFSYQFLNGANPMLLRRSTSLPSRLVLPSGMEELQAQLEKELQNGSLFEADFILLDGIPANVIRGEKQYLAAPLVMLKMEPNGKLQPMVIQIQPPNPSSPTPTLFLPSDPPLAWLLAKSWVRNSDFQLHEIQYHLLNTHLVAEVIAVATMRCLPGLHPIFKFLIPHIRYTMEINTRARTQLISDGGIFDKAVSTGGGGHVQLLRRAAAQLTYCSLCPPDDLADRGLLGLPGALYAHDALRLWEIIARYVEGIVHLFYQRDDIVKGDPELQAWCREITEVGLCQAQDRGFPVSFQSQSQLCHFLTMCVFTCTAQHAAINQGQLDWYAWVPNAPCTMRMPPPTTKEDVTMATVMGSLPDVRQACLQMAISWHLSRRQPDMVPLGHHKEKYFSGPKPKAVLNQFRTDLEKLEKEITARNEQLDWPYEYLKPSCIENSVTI
#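 Hydroperoxide output read as Fe(III)-xylenol orange absorbance, 573-to-405 nm ratio, after 30 min reaction with 40 uM arachidonic acid. Enzyme: 150 nM purified human 12hLO, 15 min compound preincubation; 25 mM Hepes pH 7.0, room temperature.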
# ALOX15B inhib: 15-hLO-2 (ALOX15B) enzyme inhibition. Potency, µM (highest dose often 57.1 µM), actives largely listed as inhibitors. purified 15hLO-2, xylenol orange hydroperoxide absorbance. 0.56% of 110,000 active. O15296. AID 881; further: nearly all actives have a fitted effect of over 60% in size
#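 Screening format was qHTS against 50 nM purified 15hLO-2 in Hepes pH 7.5 with detergent. Activity follows hydroperoxide formation from 45 uM arachidonic acid, measured as 573:405 nm absorbance ratio of the ferric-xylenol orange complex.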
# PNC inhibitor: perinucleolar compartment assembly inhibition; PC3M PTB-GFP, PNC prevalence imaging, 16 h; active compounds read low; activity change (PNC), negative = inhibition, % at 10 µM; 3.1% of 140,000 active; AID 2417;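 active means readout at or below -70, meaning at least 70% loss of cells showing the perinucleolar compartment, a nuclear body marking cancer cells; inconclusive means readout between -30 and a set limit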
#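 Compounds are pinned in duplicate onto adhered PC3M cells stably expressing GFP-tagged PTB and incubated 16 h at 37 C. Cells are then fixed, nuclei stained with Hoechst, and PNC-positive cells counted.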
# Hits are given with their value; – = inactive; ? = inconclusive; · = no result given; [ ] = remark or other dose. Unless noted, the call rests on the fitted dose curve; in most records, active means well fitted curve in the direction sought with a large enough effect; inconclusive means small, poorly fitted or top-dose-only effect, or another doubt; inactive means no such curve, though single readings can be large; an effect the other way counts as inactive or inconclusive.
SMILES,IMPase cell inh,12-hLO inh,ALOX15B inhib,PNC inhibitor
COc1cc(C)ccc1OCCOc1cc(C)ccc1Cl,–,?,15.8µM,–
Cc1ccc(NCc2nnc(SCC(=O)N(Cc3ccccc3)C(C)(C)C)o2)c(C)c1,?,–,–,–
O=C1NC(c2ccccc2)(C(F)(F)F)C(=O)N1Cc1cccnc1 (configuration not stated),–,–,–,-85
CCC(C)(C)n1nnnc1C(c1ccncc1)N1CCC(C)CC1 (configuration not stated),–,–,·,-119
CCCN(CCC)S(=O)(=O)c1cc(Br)cc2c1N(C(=O)CC)CC2,–,–,–,–
Cc1cc(C)n(-c2ccc(OCC(=O)O)nn2)n1,–,–,–,-115.4
COc1cccc(C2CC(=O)N3CN(c4cccc(Cl)c4C)CSC3=C2C#N)c1OC (configuration not stated),–,?,12.6µM,?
C[C@@H]1NC(=O)c2cc([N+](=O)[O-])cc(I)c2OCC[C@@H](C(N)=O)NC(=O)[C@H](CCC(=O)O)NC1=O,·,–,·,–
COc1ccc(/C=N/n2c(-c3ccco3)nc3ccccc3c2=O)cc1,–,–,·,-100
CCOC(=O)c1sc(NC(=O)c2cccc(S(=O)(=O)N3c4ccccc4CC3C)c2)cc1C (configuration not stated),·,–,·,-95.0
CCOc1ccccc1-c1c2cc(O)c(=O)cc-2oc2cc(O)c(O)cc12,?,–,·,-83.5
O=C(Nc1ccc(NC(=O)C2CC2)cn1)c1ccccc1Cl,–,–,–,-112
Cc1ccc(C2C(C#N)=C(N)SC(N)=C2C#N)cc1,?,?,?,–
O=[N+]([O-])c1cc(C(F)(F)F)ccc1-n1nnc2ccccc21,–,–,·,–
C/C(=N\NC(=S)NCc1ccccc1)c1ccc2ccccc2c1,·,?,·,-99
CN1CCN(C(=S)Nc2cc([N+](=O)[O-])ccc2Cl)CC1,·,–,·,–
Cn1c(SCC(=O)N2CCOCC2)nc2cccnc21,–,–,–,–
Cn1cccc1Cc1nnc(SCC(=O)N2CCCC2)n1CCc1ccccc1,–,–,–,–
COc1ccc(OC)c(C2CC(=O)N3CN(c4cccc(Cl)c4)CSC3=C2C#N)c1 (configuration not stated),–,?,?,–
Cc1ccc(S(=O)(=O)N(C)C)cc1NC(=O)[C@H](Cc1ccccc1)N1C(=O)c2ccccc2C1=O,·,–,·,–
Cc1cc(NC(=O)CCC(=O)N(CCC(C)C)CC(=O)NCC2CCCO2)no1 (configuration not stated),–,–,–,–
Cc1ccc(S(=O)(=O)Cn2nnnc2C(CC(C)C)N2CCN(c3ccc(F)cc3)CC2)cc1 (configuration not stated),–,–,–,-115
COc1ccc(NC(=O)/C(C#N)=C\c2cc(C)n(-c3ccc(Oc4ccc([N+](=O)[O-])cn4)cc3)c2C)cc1,–,–,–,–
CC(C)(C)c1ccc(O)c(O)c1,·,–,5.01µM,·
CCOC(=O)CNC(=O)CSc1nc2cccnc2n1Cc1ccccc1,–,–,–,-80
SMILES,IMPase cell inh,12-hLO inh,ALOX15B inhib,PNC inhibitor
O=C(N/N=C/c1c[nH]c2ccccc12)c1cc(-c2ccc3ccccc3c2)n[nH]1,–,–,·,-112.6
CNC(=S)N/N=C(\C)c1ccc(N2CCOCC2)cc1,–,–,·,-112.3
NCC1CCCCC1CC(=O)O (configuration not stated),·,–,–,·
CC(=O)N1CC=C2C(C#N)=C(N)C(C#N)(C#N)[C@H](c3ccoc3)[C@H]2C1,–,–,–,?
CCNC(=S)N/N=C(\C)c1cc2ccccc2o1,·,–,·,–
O=C(O)/C=C/C(=O)Nc1ccccc1-c1ccccc1,–,–,?,-109
CC1(C)N=C(c2ccc(Cl)cc2)C(=O)N1,–,–,–,?
O=C(c1cccc(F)c1)N1CCC2(CC1)CN(c1ccc(-c3ccccc3)cc1)C2,·,–,–,·
CC12CNCC(C)(CN(C(c3ccccc3)c3ccccc3)C1)C2,–,–,·,–
Cn1c(=O)c2[nH]c(CS(=O)(=O)Cc3nc4c([nH]3)c(=O)n(C)c(=O)n4C)nc2n(C)c1=O,·,–[11.4 µM],–[11.4 µM],·
CCOc1c(C)cc2[nH]c(CCC(=O)O)nc2c1C,?,–,·,-119
Cc1cc([N+](=O)[O-])nn1CCCC(=O)Nc1cc(Oc2ccc(F)cc2)cc([N+](=O)[O-])c1,–,–,·,–
C[C@@H](C(=O)N[C@H](C(=O)O)c1ccccc1)n1nnc2ccccc2c1=O,·,–,·,-112.4
Cc1cc(C)cc(NC(=O)CCCn2c3ccccc3c(=O)c3ccccc32)c1,–,·,·,·
Nc1nonc1NC(=O)CSc1ncccc1C(=O)O,–,–,–,-83.6
C/C(=N\NC(=O)Cc1cccn1C)c1cccs1,·,–,·,–
CC1(CCc2ccccc2)NC(=O)N(Cc2nnc(-c3ccccc3Br)o2)C1=O (configuration not stated),–,–,–,–
CCc1ccc(OCC(=O)N(C)CCC#N)c(Br)c1,–,–,–,-91
COC(=O)c1[nH]c2ccc(F)cc2c1NC(=O)CCN1CC(C)OC(C)C1 (configuration not stated),–,–,–,-89.2
O=C(NCc1ccco1)/C(=C\c1cccnc1)NC(=O)c1ccccc1F,·,–,·,–
Cn1nc(CC(=O)Nc2ncc(Br)s2)c2ccccc2c1=O,–,–,·,-118.9
CC(C)CC(=O)N1CCN(S(=O)(=O)c2ccc(F)cc2)CC1,–,–,–[2.29 µM],-119.1
COc1ccccc1NC(=O)CN1C(=O)C(C)SC(C)C1=O (configuration not stated),–,–,·,-99
Cc1sc2nc(SCC(=O)N3CCCCC3)[nH]c(=O)c2c1C,–,–,·,–
CC(C)NC(=O)CCNS(=O)(=O)c1ccc(Br)cc1,–,–,–,–
SMILES,IMPase cell inh,12-hLO inh,ALOX15B inhib,PNC inhibitor
CCOC(=O)CNC(=O)CSc1nc2cccnc2n1C1CCCCC1,–,–,–,-93
CN1C(=O)CC(C(=O)O)SC1=Nc1cc(Cl)cc(Cl)c1 (configuration not stated),·,–,·,-87
COc1ccc(/C=C(\C#N)C(=O)NC2CCS(=O)(=O)C2)cc1OC (configuration not stated),–,–,·,-119
CCOC(=O)C1=C(Cc2ccc(C)cc2)C(=O)c2ccccc2C1=O,–,?,10µM,–
O=C(c1cccc(S(=O)(=O)Nc2cccc(C(F)(F)F)c2)c1)N1CCCCC1,?,–,·,–
c1cncc(CNc2nc(-c3ccoc3)nc3ccccc23)c1,·,–,–,·
Cc1ccc2c(c1)-c1c(ssc1=S)C(C)(C)N2C(=O)c1ccco1,–,–,·,-100.0
Cc1ccc(S(=O)(=O)CCSc2nc(C)cc(C(F)(F)F)c2C#N)cc1,–,–,·,-118.9
CCn1cc(/C=C/C(=O)NCc2c(C)nn(C)c2C)cn1,–,–,–,–
CCCC(c1nnnn1CS(=O)(=O)c1ccc(C)cc1)N1CCN(c2ccccc2)CC1 (configuration not stated),–,–,–,?
Cc1cc(C)nc(NC(=O)c2ccc([N+](=O)[O-])o2)n1,·,–,·,-86.0
